For assay [1], the system named is PRMT1 (protein arginine N-methyltransferase 1). Kind of assay: small molecules binding arginine methyltransferase PRMT1 – biochemical, small-molecule microarray, 635 nm fluorescence, primary screen (AID 1088).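 Further: binding of Prmt1 protein to compounds spotted on small-molecule microarray slides.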 The settings on record: higher = more signal.
Assay [2] in a line: growth effects on S. cerevisiae YJM789 – YJM789 clinical isolate, OD600, 24 h, basal, primary screen (AID 1089).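 Further: growth of clinical yeast isolate S. cerevisiae YJM 789 seeded 1000 cells per well; test concentration not given here.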 The settings on record: higher = more signal, called active from +8 up or from −8 down.
Assay [3] in a line: S. pombe growth modifiers, basal conditions – strain 972, OD600, 24 h, no modulator, primary screen (AID 1090).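 Further: basal condition with compound alone and no growth modifier present; test concentration not given here.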 The settings on record: S. pombe 972 growth, higher = more signal, called active from +8 up or from −8 down.
Assay [4] is described as follows: budding yeast growth modifiers under rapamycin – strain BY4716, OD600, 96 h, primary screen (AID 1091). Further: test concentration not given here. The settings on record: S. cerevisiae BY4716 + rapamycin, higher = more signal, called active from +8 up or from −8 down.
For assay [5], the target named is Torsin-1A-interacting protein 2 (Homo sapiens) (UniProt Q8NFQ8). The assay can be described thus: small molecules binding lysate-expressed LULL1 – cell lysate, human LULL1 lysate, 635/667 nm fluorescence, primary screen (AID 1092).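 Further: probe is lysate of COS7 cells overexpressing human LULL1; score merges per-feature 667 nm fluorescence with signal-to-noise.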 The settings on record: small-molecule microarray, hLULL1 lysate binding, 635 nm fluorescence; higher = more signal.
Chain of Torsin-1A-interacting protein 2 (Homo sapiens) (Q8NFQ8 whole entry, looked up): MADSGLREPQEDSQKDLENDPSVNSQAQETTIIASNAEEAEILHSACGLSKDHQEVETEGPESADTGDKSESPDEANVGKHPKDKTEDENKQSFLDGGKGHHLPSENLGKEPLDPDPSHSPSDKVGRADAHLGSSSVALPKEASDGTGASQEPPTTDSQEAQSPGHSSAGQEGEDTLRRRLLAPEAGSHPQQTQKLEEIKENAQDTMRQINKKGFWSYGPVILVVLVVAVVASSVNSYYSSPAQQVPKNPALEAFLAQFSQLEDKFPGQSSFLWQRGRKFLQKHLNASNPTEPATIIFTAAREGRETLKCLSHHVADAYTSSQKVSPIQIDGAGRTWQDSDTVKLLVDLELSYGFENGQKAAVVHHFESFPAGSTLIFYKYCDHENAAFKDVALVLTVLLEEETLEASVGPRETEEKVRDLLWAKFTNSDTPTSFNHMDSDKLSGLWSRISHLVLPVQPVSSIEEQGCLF
The nature of assay [6]: optical density change of DRC41 E. coli – strain DRC41, OD650, 24 h, E. coli filamentation project, primary screen (AID 1093).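 Further: MC1000 strain lacking acrAB efflux and sulA so SOS filamentation is blocked; test concentration not given here.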 The settings on record: E. coli DRC41 growth, higher = more signal, called active from +8 up or from −8 down.
Assay [7] in a line: probe aLefty2 binding to arrayed compounds – biochemical, biotinylated probe, 635/667 nm fluorescence, primary screen (AID 1094).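 Further: score merges spot fluorescence near 667 nm with spot signal-to-noise ratio.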 The settings on record: small-molecule microarray, higher = more signal.
For assay [8], the system named is Noggin (protein binding on small-molecule microarray). Kind of assay: small molecules binding Noggin protein – biochemical, 635/667 nm fluorescence, primary screen (AID 1095).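 Further: score merges 667 nm feature fluorescence with signal to noise over triplicate slides.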 The settings on record: 635 nm fluorescence, higher = more signal.
The target in assay [9] is Neurogenic locus notch homolog protein 3 (Homo sapiens) (UniProt Q9UM47). The assay can be described thus: small molecules binding NOTCH3 protein – biochemical, 635/667 nm fluorescence, primary screen (AID 1096). The settings on record: small-molecule microarray, 635 nm fluorescence, higher = more signal.
Chain of Neurogenic locus notch homolog protein 3 (Homo sapiens) (Q9UM47 whole entry, looked up): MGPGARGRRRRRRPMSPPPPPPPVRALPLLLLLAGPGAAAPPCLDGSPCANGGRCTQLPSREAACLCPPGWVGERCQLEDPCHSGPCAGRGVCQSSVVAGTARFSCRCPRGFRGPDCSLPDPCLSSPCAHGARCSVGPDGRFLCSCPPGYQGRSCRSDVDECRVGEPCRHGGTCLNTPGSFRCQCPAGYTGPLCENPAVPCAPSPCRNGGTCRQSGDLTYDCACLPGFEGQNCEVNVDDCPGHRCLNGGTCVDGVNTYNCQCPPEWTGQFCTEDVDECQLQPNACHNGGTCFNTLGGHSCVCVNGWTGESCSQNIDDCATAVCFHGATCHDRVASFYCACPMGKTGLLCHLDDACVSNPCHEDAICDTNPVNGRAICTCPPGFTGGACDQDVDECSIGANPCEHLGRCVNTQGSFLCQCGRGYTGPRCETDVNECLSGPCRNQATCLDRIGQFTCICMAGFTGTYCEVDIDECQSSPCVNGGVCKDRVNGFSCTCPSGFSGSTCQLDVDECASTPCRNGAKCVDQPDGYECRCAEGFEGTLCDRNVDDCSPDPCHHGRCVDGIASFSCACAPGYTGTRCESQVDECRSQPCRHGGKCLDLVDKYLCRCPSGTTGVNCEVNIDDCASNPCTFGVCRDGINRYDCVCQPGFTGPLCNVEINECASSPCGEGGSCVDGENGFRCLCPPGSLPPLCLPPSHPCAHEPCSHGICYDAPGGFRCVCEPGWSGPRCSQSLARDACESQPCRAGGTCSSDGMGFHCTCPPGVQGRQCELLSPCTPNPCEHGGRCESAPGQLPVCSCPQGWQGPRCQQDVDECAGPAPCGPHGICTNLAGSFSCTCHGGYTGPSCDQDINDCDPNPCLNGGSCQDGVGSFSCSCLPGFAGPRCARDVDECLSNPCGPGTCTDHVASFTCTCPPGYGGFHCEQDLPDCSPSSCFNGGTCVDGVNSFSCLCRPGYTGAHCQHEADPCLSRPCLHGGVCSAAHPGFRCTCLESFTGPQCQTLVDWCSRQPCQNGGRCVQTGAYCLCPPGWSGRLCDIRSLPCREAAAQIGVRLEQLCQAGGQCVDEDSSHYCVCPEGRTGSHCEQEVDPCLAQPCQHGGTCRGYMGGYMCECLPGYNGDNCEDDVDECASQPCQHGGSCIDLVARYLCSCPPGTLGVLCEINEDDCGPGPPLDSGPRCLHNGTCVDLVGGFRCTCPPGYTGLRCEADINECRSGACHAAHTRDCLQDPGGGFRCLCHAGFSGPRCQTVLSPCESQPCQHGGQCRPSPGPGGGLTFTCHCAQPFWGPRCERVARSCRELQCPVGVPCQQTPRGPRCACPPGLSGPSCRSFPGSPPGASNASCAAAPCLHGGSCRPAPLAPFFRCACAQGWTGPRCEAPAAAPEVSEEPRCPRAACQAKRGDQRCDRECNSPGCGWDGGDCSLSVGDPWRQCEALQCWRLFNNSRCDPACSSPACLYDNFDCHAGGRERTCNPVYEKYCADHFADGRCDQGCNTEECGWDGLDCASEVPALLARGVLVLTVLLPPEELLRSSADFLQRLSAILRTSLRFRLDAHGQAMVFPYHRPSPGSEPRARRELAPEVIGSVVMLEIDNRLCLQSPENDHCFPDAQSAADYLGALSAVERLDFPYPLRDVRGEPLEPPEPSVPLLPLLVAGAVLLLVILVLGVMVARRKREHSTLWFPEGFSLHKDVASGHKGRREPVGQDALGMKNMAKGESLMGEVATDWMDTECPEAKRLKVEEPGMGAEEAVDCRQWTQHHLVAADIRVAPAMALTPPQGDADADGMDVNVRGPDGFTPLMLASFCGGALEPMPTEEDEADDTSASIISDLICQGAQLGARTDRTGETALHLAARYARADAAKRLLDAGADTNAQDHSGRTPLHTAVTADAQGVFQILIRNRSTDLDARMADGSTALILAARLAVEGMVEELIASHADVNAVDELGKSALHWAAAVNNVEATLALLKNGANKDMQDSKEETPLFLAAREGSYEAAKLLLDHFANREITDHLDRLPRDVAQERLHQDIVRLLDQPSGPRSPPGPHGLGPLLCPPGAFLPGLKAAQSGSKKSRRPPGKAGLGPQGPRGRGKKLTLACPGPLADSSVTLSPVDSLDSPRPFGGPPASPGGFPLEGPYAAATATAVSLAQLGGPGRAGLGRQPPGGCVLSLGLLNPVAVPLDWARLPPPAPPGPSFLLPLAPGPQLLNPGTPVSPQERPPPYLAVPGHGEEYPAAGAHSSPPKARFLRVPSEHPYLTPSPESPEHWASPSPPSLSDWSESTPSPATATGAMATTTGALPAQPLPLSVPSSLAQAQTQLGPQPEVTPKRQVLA
A short description of assay [10]: probe aEGFR binding to arrayed compounds – biochemical, biotinylated probe, 635/667 nm fluorescence, primary screen (AID 1097).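 Further: probe is a biotinylated anti-EGFR antibody binding compounds printed on slides; score combines fluorescence near 667 nm and signal to noise of each spot.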 The settings on record: small-molecule microarray, higher = more signal.

Active and inactive are the calls of the source.

For `COCCOC(=O)N1C(=O)[C@@]2(c3cc(C#CC4=CCCCC4)ccc31)[C@H](c1ccc(O)cc1)N1[C@H](c3ccccc3)[C@H](c3ccccc3)OC(=O)[C@H]1[C@@H]2C(N)=O`, the composite z-score was 1.56 in [1]; 1.84 in [5]; -0.388 in assay [7]; 1.63 in [8]; 1.1 in assay [9]; -0.11 in assay [10]. Further, the z-score was 0.893 (inactive) in [2], 0.358 (inactive) in assay [3], 0.918 (inactive) in assay [4] and -0.603 (inactive) in assay [6].
`COCCOC(=O)N1C(=O)[C@@]2(c3cc(C#CCCO)ccc31)[C@H](C(=O)N1CCN(c3ncccn3)CC1)[C@H]1C(=O)O[C@H](c3ccccc3)[C@H](c3ccccc3)N1[C@@H]2c1ccccc1OCCO`: the composite z-score in assay [1] was 1.55; in [5] it was 2.98; in assay [7] it was -0.114; in [8], 0.791; in [9] it was 0.846; in assay [10], 0.268. The z-score was 0.335 (inactive) in assay [2], 0.411 (inactive) in assay [3], 3.34 (inactive) in assay [4] and 1.84 (inactive) in assay [6].
For the molecule `CCCC[C@@H]1C[C@H]1[C@@H](NC(=O)c1ccco1)c1ccc(Cl)cc1`, the composite z-score in assay [1] is 0.44; in assay [5] it was 2.89; in [7] it was 0.164; in assay [8] it was -0.576; in assay [9], 0.889; in [10] it was 0.0271. Moreover, the z-score in assay [2] is 0.622 (inactive); in assay [3] it was 0.362 (inactive); in assay [4], 0.384 (inactive); in [6], -0.815 (inactive).
`CCOC(=O)C[C@H]1[C@H](OC(=O)Cc2ccc3c(c2)OCO3)[C@@H](NC(=O)c2ccc3ccccc3c2)c2cc(OCCCO)ccc2N1C(=O)c1ccccc1`: the composite z-score is 0.745 in [1]; 1.69 in assay [5]; -0.0961 in [7]; 0.329 in assay [8]; 0.742 in [9]; -0.0225 in assay [10]. The z-score in [2] was -0.0607 (inactive); in [3], 0.175 (inactive); in [4] it was 0.954 (inactive); in [6], 1.35 (inactive).
As to `O=C1OCC=C[C@H]2OC34C=CCN(CCN5CCOCC5)C(=O)[C@H]3N(CCCO)C(=O)[C@@H]4[C@@H]12` (stereo not given in full), the composite z-score in assay [1] is -0.102; in [5], 0.477; in assay [7], -0.208; in [8], 0.219; in [9] it was 0.314; in assay [10], -0.128. Moreover, the z-score in [2] is 0.0736 (inactive); in assay [3] it was -0.454 (inactive); in assay [4], 0.238 (inactive); in assay [6] it was 0.681 (inactive).
Turning to `CCOC(=O)C1=CCC(c2ccccc2)N(S(=O)(=O)CC[Si](C)(C)C)C1` (stereo not given), the composite z-score in assay [1] is -0.0595; in assay [5] it was 0.0058; in [7] it was -0.235; in assay [8], -0.288; in assay [9], -0.822; in [10], -0.334. In addition, the z-score in assay [2] was -0.465 (inactive); in assay [3] it was 0.178 (inactive); in assay [4], 2.78 (inactive); in assay [6], 0.185 (inactive).
Regarding `CN(C)CCCNC(=O)[C@@]1(c2ccc([N+](=O)[O-])cc2)CC(=O)N(C2CCCCC2)[C@@H]1c1ccc(CO)cc1`, the composite z-score in assay [1] is 1.54; in assay [5], 1.09; in assay [7] it was -0.0259; in assay [8] it was 0.0069; in assay [9] it was 0.444; in assay [10], -0.0978. Further, the z-score is 1.78 (inactive) in assay [2], -8.13 (active) in assay [3], -1.97 (inactive) in assay [4] and 0.59 (inactive) in assay [6].
For the molecule `[N-]=[N+]=NCc1ccccc1[C@@H]1OC(c2ccc(OCCCO)cc2)=N[C@]1(CCS(=O)(=O)c1ccccc1)C(=O)NCCN1CCOCC1`, the composite z-score in assay [1] came out at 1.53; in assay [5] it was 3.37; in assay [7] it was 0.0542; in [8], 1.78; in assay [9] it was 1.04; in [10], 0.208. The z-score in assay [2] was 0.36 (inactive); in assay [3], 0.517 (inactive); in assay [4], 0.766 (inactive); in [6] it was 0.283 (inactive).
For the molecule `CCOC1=C2C(CN(S(=O)(=O)c3ccc(C)cc3)C2c2ccc(C)cc2)C2C(=O)N(c3ccccc3)C(=O)C2C1` (stereo not given), the composite z-score in assay [1] is 0.952; in assay [5], 1.96; in assay [7] it was -0.0515; in assay [8] it was 0.257; in assay [9], 0.875; in assay [10], 0.0414. Moreover, the z-score in assay [2] is 0.218 (inactive); in assay [3] it was 1.86 (inactive); in assay [4], 0.852 (inactive); in assay [6], 0.0696 (inactive).
As for `[N-]=[N+]=Nc1ccccc1[C@H]1OC(c2ccc(OCCCO)cc2)=N[C@@]1(Cc1ccccc1)C(=O)O`, the composite z-score in assay [1] is 1.3; in assay [5], 3.3; in [7] it was -0.0152; in assay [8], 0.875; in [9] it was 1.11; in assay [10] it was -0.0351. The z-score in assay [2] is 0.206 (inactive); in [3], -0.329 (inactive); in [4] it was -1.06 (inactive); in assay [6] it was 0.355 (inactive).
Regarding `COC(=O)C=C(CC(O)c1cccc(Cl)c1)OC` (stereo not given), the composite z-score was 0.0922 in [1]; 2.4 in [5]; 1.06 in assay [7]; -0.309 in assay [8]; -0.547 in assay [9]; 0.115 in [10]. In addition, the z-score in assay [2] was -4.19 (inactive); in [3], -10.8 (active); in assay [4], -1.02 (inactive); in [6], 0.0753 (inactive).
With `COc1ccc(C(O)C2C=CC3C(=O)NC(=O)C3N2Nc2ccccn2)cc1` (stereo not given), the composite z-score worked out at 0.425 in assay [1]; 0.665 in [5]; 0.251 in [7]; 0.195 in assay [8]; 0.49 in [9]; 0.164 in [10]. Also, the z-score in [2] was 0.181 (inactive); in assay [3], 0.312 (inactive); in [4], 0.359 (inactive); in assay [6] it was -0.434 (inactive).
With `COC(=O)c1c(CC[C@@H](CO)NC(=O)N2CCC[C@H]2Cn2cc(-c3ccccn3)nn2)oc(C(C)=O)c1C(=O)OC`, the composite z-score in assay [1] is 0.986; in assay [5], 3.03; in assay [7], -0.155; in assay [8], 0.81; in assay [9], -0.126; in assay [10], -0.13. Also, the z-score in assay [2] was -0.833 (inactive); in [3], 0.195 (inactive); in [4], -1.46 (inactive); in assay [6], 1.25 (inactive).
For `O=C1NC(=O)C2C1C=CC(C(O)c1ccccc1)N2Nc1ccc(Cl)cc1Cl` (stereo not given), the composite z-score in assay [1] turned out to be 1.56; in assay [5] it was 3.74; in assay [7], 0.0847; in assay [8] it was 0.385; in [9], 1.12; in assay [10] it was 0.063. In addition, the z-score in [2] is -25.6 (active); in [3], -4.35 (inactive); in assay [4], -1.48 (inactive); in assay [6], -1.8 (inactive).

The values above are taken from PubChem BioAssay.
